Assay outcomes (PubChem)
DAX1 StAR inh – inhibitors of DAX1 repression of SF-1 activated StAR promoter; 370,000 compounds, 1.1% hits; HEK293T StAR-luciferase reporter, SF-1/DAX-1 repression relief; AID 652010; inhibition, % at 6.8 µM;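 active = inhibition above the mean over all tested compounds plus 3 SD, cut at about 3.6% in these data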;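 note: higher inhibition means more luminescence from relief of DAX-1 repression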
hcDAF12 agonist – activates DAF-12 receptor from parasite H. contortus; AID 652067; HEK293 hcDAF-12 lit1-tk-luc reporter, luminescence; 0% DMSO, 100% Δ7-dafachronic acid; activation, % at 6.8 µM; 370,000 compounds, 1.4% hits;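 active = activation above the mean of all tested compounds plus 3 SD, cut at about 5.5% in these data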
ssDAF-12 act – activates DAF-12 receptor from parasite S. stercoralis | AID 652126 | activation, % at 6.8 µM | HEK293 ssDAF-12/GRIP1 lit1-tk-luc reporter, luminescence; % of 3 µM dafachronic acid response | 370,000 compounds, 1% hits;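 active = activation above the mean over all tested compounds plus 3 SD, cut at about 0.9% in these data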
SMARCA2 activ – SMARCA2 function activation, primary screen; MG213 cells, MMTV-luciferase reporter, dexamethasone, overnight; AID 652017; 370,000 compounds, 1% hits; activation, % at 9.1 µM; in the data active = activation above about 7.8%
hgDAF-12 ag – agonists of H. glycines DAF-12 nuclear receptor | 370,000 compounds, 1.8% hits | HEK293 GAL4-hgDAF12 UAS-luciferase reporter, agonist luminescence; normalized to butyrate control | activation, % at 6.8 µM;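 active = activation above a cutoff set at the mean of all screened compounds plus 3 SD, cut at about 10% in these data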
SMARCA2 conf – confirmation of SMARCA2 (BRM) function activators; shares compounds with SMARCA2 activ; activation, % at 9.1 µM; AID 652260; 3,500 compounds, 30% hits; MG213 cells, MMTV-luciferase with dexamethasone, luminescence, overnight; MG213 cells expressing E1A, Rb sequestered; DMSO wells 0%, reference activator 100%;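 active = activation above its plate's cutoff, the mean activation of tested wells plus 3 SD, cut at about 7.9% in these data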
VP16 Luc act – activates GAL4-VP16 luciferase, flagging SMARCA2 activator hits; shares compounds with SMARCA2 activ; HEK293 GAL4-VP16 pG5luc reporter, luciferase luminescence; scaled: DMSO wells 0%, SAHA wells 100%; activation, % at 9.1 µM; 3,500 compounds, 41% hits; AID 686939;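 active = activation above the solvent-only control well mean plus 3 SD, averaged across control plates, cut at about 5.2% in these data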
LXR ag – counter-screen for hcDAF-12 agonists: agonists of human LXR-beta | shares compounds with hcDAF12 agonist | activation, % at 6.8 µM | HEK293 Gal4-LXR tk-luc reporter, luminescence, 24 h; normalized: DMSO 0%, positive control 100% | 3,400 tested, under 10 active;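 active = mean percent activation of the reporter above a cutoff set as the average over tested compounds plus their standard deviation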
Target sequence (P55055 whole entry, looked up, the tested form may be a part): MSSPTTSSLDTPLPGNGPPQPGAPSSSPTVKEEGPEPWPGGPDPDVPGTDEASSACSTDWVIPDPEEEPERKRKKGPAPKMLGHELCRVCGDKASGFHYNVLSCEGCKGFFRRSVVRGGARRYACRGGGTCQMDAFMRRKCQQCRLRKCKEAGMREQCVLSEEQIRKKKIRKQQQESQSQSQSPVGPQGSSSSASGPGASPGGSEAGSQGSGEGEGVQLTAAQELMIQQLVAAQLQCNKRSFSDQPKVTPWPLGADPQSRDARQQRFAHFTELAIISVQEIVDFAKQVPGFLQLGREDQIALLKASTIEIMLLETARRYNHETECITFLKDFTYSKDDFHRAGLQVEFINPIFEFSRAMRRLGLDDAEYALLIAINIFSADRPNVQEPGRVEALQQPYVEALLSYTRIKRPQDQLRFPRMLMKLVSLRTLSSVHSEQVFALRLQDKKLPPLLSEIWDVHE
hcDAF12 conf – confirmation of H. contortus DAF-12 agonists; shares compounds with hcDAF12 agonist; HEK293 hcDAF-12 lit1-tk-luc reporter, luminescence; % of Δ7-dafachronic acid response; activation, % at 6.8 µM; 3,400 compounds, 61% hits; AID 743032;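 active = mean activation across triplicate tests above the threshold derived from the earlier primary screen, cut at about 5.5% in these data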
hgDAF12 ag – confirmation of H. glycines DAF-12 agonists; 3,300 compounds, 80% hits; shares compounds with hgDAF-12 ag; activation, % at 6.8 µM; HEK293 GAL4-hgDAF12 luciferase reporter, agonist mode; percent of butyrate response; AID 743050;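 active = mean activation over triplicate wells above the hit cutoff derived from the earlier primary screen, cut at about 11% in these data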
LXRb DAF12 ctr – activates human LXR-beta, counter-screen for DAF-12 agonists; shares compounds with hgDAF-12 ag; HEK293 Gal4-LXR luciferase reporter, 24 h; activation, % at 6.8 µM; 3,300 tested, under 10 active; AID 743051;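 active = mean activation of the triplicate above a set limit carried over from the primary screen, none filed active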
Of the large screens only hits and unclear results are named; the others gave an inactive call (follow-up assays come after a bar, where shown). Shown are actives, neighbours in structure and some others; about 4.2% of the full set was active somewhere.

O=C(Nc1ccc2c(c1)OCCO2)NC12CC3CC(CC(C3)C1)C2	SMARCA2 activ 20, hgDAF-12 ag 14 | SMARCA2 conf 12 | VP16 Luc act 11 | hgDAF12 ag 17 | LXRb DAF12 ctr inactive
O=C(CCc1c[nH]c2ccccc12)Nc1ccc(Nc2cccnc2)cc1	none
Cc1cc(O)ccc1Nc1cc(-c2cccc(N(C)C)c2)ncn1	DAX1 StAR inh 4.2, hcDAF12 agonist 5.8, SMARCA2 activ 11, hgDAF-12 ag 14 | SMARCA2 conf 11 | VP16 Luc act 11 | hgDAF12 ag 18 | LXRb DAF12 ctr inactive
COc1ccc(S[C@]2(C(=O)N3CCOCC3)CC(=O)N(P(=O)(OC)OC)[C@@H]2c2ccc(OC)cc2)cc1	none
O=S(=O)(Nc1nc2ccccc2nc1N1CCc2ccccc2C1)c1ccc(Cl)cc1	DAX1 StAR inh 4.3, hcDAF12 agonist 16, ssDAF-12 act 2.5, SMARCA2 activ 9.0, hgDAF-12 ag 20 | SMARCA2 conf inactive | VP16 Luc act inactive | LXR ag inactive | hcDAF12 conf 6.3 | hgDAF12 ag 24 | LXRb DAF12 ctr inactive
CN(C)c1ccc(/C=C2\CCCc3c2nc2ccccc2c3C(=O)O)cc1	hcDAF12 agonist 5.7, ssDAF-12 act 1.6, SMARCA2 activ 9.6, hgDAF-12 ag 13.3 | SMARCA2 conf inactive | VP16 Luc act 5.5 | hgDAF12 ag 13.2 | LXRb DAF12 ctr inactive
O[C@H]1C[C@H](c2ccc(Cl)cc2)N(CC2CCCCC2)C[C@@H]1n1cc(C2CC2)nn1	none
O=C(Nc1nc2ccccc2s1)c1ccc(Cl)s1	DAX1 StAR inh 4.0, hcDAF12 agonist 8.4, hgDAF-12 ag 15 | LXR ag inactive | hcDAF12 conf 7.2 | hgDAF12 ag 21 | LXRb DAF12 ctr inactive
CCOC(=O)[C@]12CCCC3=C1N(CCC3)C(=O)[C@@H](CC(=O)NCc1cccc(C(F)(F)F)c1)C2	none
Cc1ccc(NC(=O)N/C=C/c2ccccc2)cc1	none
COc1cccc(-c2ccc3c(c2)O[C@H](CN(C)C(=O)c2ccccc2F)[C@H](C)CN([C@H](C)CO)S3(=O)=O)c1	none
Cc1cc(C)c2c(N)c(-c3nc4ccccc4[nH]3)sc2n1	hcDAF12 agonist 16, ssDAF-12 act 2.6, SMARCA2 activ 9.2, hgDAF-12 ag 13 | SMARCA2 conf 8.7 | VP16 Luc act 10 | LXR ag inactive | hcDAF12 conf 10 | hgDAF12 ag 14 | LXRb DAF12 ctr inactive
COc1cc2c(cc1OC)C(c1ccccc1)=NCC2	hcDAF12 agonist 7.8 | LXR ag inactive | hcDAF12 conf inactive
CC(=O)NCCC(=O)Nc1nc2ccc(Oc3ccccc3)cc2s1	SMARCA2 activ 10.6, hgDAF-12 ag 21.0 | SMARCA2 conf inactive | VP16 Luc act 8.7 | hgDAF12 ag 14.9 | LXRb DAF12 ctr inactive
COC(=O)c1cccc(-n2c(C)cc(O)cc2=O)c1	none
CC1=NN(C(=O)c2c(Br)cnn2C)C(O)(C(F)(F)F)C1 (stereo unspecified)	none
COc1ccc2nc(N(CCN(C)C)C(=O)c3ccc4ccccc4c3)sc2c1	none
